Molecules are shown by their SMILES. Records with an inconclusive call do not appear. Active and inactive are the calls of the source. How the source made its calls: active means hit-call score of the fitted dose curve at least 0.9, where 1 is the maximum; inconclusive means response in the unintended direction; inactive means score below 0.9.

Sequence of Estrogen receptor (Homo sapiens) (P03372 whole entry, looked up): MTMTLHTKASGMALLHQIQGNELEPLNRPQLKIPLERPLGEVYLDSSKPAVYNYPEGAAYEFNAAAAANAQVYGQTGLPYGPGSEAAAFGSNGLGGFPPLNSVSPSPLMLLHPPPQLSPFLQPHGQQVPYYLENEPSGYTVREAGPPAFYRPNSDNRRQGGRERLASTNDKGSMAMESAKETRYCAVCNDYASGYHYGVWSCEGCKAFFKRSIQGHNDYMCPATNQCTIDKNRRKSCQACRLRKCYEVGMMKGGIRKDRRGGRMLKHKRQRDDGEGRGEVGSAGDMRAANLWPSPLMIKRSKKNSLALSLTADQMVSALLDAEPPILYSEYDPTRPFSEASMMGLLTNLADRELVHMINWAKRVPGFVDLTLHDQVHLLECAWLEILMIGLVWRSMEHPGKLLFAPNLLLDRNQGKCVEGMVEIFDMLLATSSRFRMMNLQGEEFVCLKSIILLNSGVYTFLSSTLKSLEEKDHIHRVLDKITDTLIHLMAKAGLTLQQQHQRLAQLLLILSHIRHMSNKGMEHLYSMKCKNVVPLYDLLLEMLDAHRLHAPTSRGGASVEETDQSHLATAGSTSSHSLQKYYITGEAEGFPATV

For the first assay, the target named is Estrogen receptor (Homo sapiens) (UniProt P03372). The assay can be described thus: CCTE_Deisenroth_AIME_384WELL_LUC_Active: CCTE's 384-well Estrogen Receptor Transactivation Assay with AIME metabolic competence (ERTA luciferase; metabolism positive), Deisenroth Lab (AID 2284030). The procedure, abridged:
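Estrogenic luciferase signal in VM7Luc4E2 cells is measured at 24 hour, after chemicals have been preconditioned 2 hours with PB/BNF-induced rat hepatic S9 in alginate. Gain of signal is fitted relative to 17beta-estradiol, across 0.002 - 200 uM.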
`O=C(C=Cc1ccccc1)OCc1ccccc1`: the result was inactive.

Regarding `CCN(CCC#N)c1ccc(N=Nc2c(Cl)cc([N+](=O)[O-])cc2Cl)cc1`, the outcome was inactive.

In the case of `CCOC(=O)CC`, the outcome was inactive.

With `CO[Si](OC)(OC)c1ccccc1`, the result was inactive.

Consider `CC1=NN(c2cc(S(=O)(=O)O)ccc2Cl)C(=O)C1N=Nc1ccccc1` (centres undefined), for which the compound was classed as inactive.

Turning to `O=C1CCCC1`, the call was inactive.

On to `O=c1cc(-c2ccccc2)oc2ccccc12`, for which the AC50 is 45.6 µM (active).

`O=C(c1ccccc1)C1CCC1`: the result was inactive.

`CCCCC/C=C\CCC=O`: the compound was called inactive.

For `CCCCCc1ccc(Cl)cc1`, the call was inactive.

In the case of `C=CC(=O)NC(C)(C)CS(=O)(=O)O`, the call was inactive.

Regarding `OC1CCCC1`, the result was inactive.

Turning to `CCCCCCCCCCOS(=O)(=O)O`, the compound was called inactive.

With `CC=C1CC2C=CC1C2` (centres undefined), the result was inactive.

As for `O=S1(=O)OC(c2ccc(O)cc2)(c2ccc(O)cc2)c2ccccc21`, the compound was classed as inactive.

`CC(=O)OC(C)C`: the compound was called inactive.

For `O=C1C(N(CO)C(=O)NCO)N(CO)C(=O)N1CO` (centres undefined), the compound was called inactive.

With `Cc1ccc(C(C)c2ccc(C)c(C)c2)cc1C`, the AC50 was 16 µM (active).

Turning to `C=C1C2CCC(C2)C1(C)C` (centres undefined), the result was inactive.

On to `NC(CO)(CO)CO`, for which the outcome was inactive.

Tested on in a further assay: not listed separately
In words: CCTE_Deisenroth_AIME_384WELL_CTox_Active: Cytotoxicity Assessment (CTOX) in CCTE's 384-well Estrogen Receptor Transactivation Assay with AIME metabolic competence (metabolism positive), Deisenroth Lab (AID 2284037).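 Further: chemicals first conditioned 2 h by alginate-bound induced rat liver S9 before cells; activity means signal loss indicating cell death.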 The essentials: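 Chemicals pre-incubated 2 hours with alginate-immobilised phenobarbital/beta-naphthoflavone-induced male Sprague Dawley rat liver S9, then conditioned medium applied 24 hour to VM7Luc4E2 cells. Viability by fluorogenic protease substrate; 10-point series 0.002 - 200 uM.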
As for `O=C(C=Cc1ccccc1)OCc1ccccc1`, the compound was classed as inactive.

With `CCN(CCC#N)c1ccc(N=Nc2c(Cl)cc([N+](=O)[O-])cc2Cl)cc1`, the call was inactive.

On to `CCOC(=O)CC`, for which the call was inactive.

As for `CO[Si](OC)(OC)c1ccccc1`, the call was inactive.

With `O=C1CCCC1`, the outcome was inactive.

As to `O=c1cc(-c2ccccc2)oc2ccccc12`, the compound was classed as inactive.

Regarding `CCCCC/C=C\CCC=O`, the AC50 was 100 µM (active).

In the case of `CCCCCc1ccc(Cl)cc1`, the call was inactive.

For `C=CC(=O)NC(C)(C)CS(=O)(=O)O`, the call was inactive.

As to `OC1CCCC1`, the outcome was inactive.

As to `CCCCCCCCCCOS(=O)(=O)O`, the AC50 is 19.8 µM (active).

Take `CC=C1CC2C=CC1C2` (centres undefined): the compound was classed as inactive.

As to `O=S1(=O)OC(c2ccc(O)cc2)(c2ccc(O)cc2)c2ccccc21`, the compound was called inactive.

As for `CC(=O)OC(C)C`, the compound was called inactive.

`O=C1C(N(CO)C(=O)NCO)N(CO)C(=O)N1CO` (centres undefined): the result was inactive.

For the compound `C=C1C2CCC(C2)C1(C)C` (centres undefined), the result was inactive.

The next assay concerns the target Estrogen receptor (Homo sapiens) (UniProt P03372). The assay can be described thus: CCTE_Deisenroth_AIME_384WELL_LUC_Inactive: CCTE's 384-well Estrogen Receptor Transactivation Assay without AIME metabolic competence (ERTA luciferase; metabolism negative), Deisenroth Lab (AID 2284038).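 Further: VM7Luc4E2 breast cells given medium preincubated 2 h with S9-free microspheres; hits raise estrogen receptor luciferase signal so potencies reflect agonists.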 The procedure, abridged: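 Metabolism-negative mode: AIME lids stamped in alginate-water, no hepatic S9. 2 h chemical incubation → medium onto VM7Luc4E2 ERTA, 24 h. Readout luciferase luminescence; gain-of-signal fit vs 17beta-estradiol. Conc. 0.002 - 200 uM.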
For the compound `O=C(C=Cc1ccccc1)OCc1ccccc1`, the AC50 was 26.3 µM (active).

As to `CCN(CCC#N)c1ccc(N=Nc2c(Cl)cc([N+](=O)[O-])cc2Cl)cc1`, the call was inactive.

On to `CCOC(=O)CC`, for which the compound was classed as inactive.

For the compound `CO[Si](OC)(OC)c1ccccc1`, the outcome was inactive.

`CC1=NN(c2cc(S(=O)(=O)O)ccc2Cl)C(=O)C1N=Nc1ccccc1` (centres undefined): the result was inactive.

Regarding `O=C1CCCC1`, the compound was classed as inactive.

In the case of `O=c1cc(-c2ccccc2)oc2ccccc12`, the compound was called inactive.

For `O=C(c1ccccc1)C1CCC1`, the outcome was inactive.

On to `CCCCC/C=C\CCC=O`, for which the compound was called inactive.

`CCCCCc1ccc(Cl)cc1`: the call was inactive.

Take `C=CC(=O)NC(C)(C)CS(=O)(=O)O`: the call was inactive.

For `OC1CCCC1`, the compound was called inactive.

In the case of `CCCCCCCCCCOS(=O)(=O)O`, the call was inactive.

Consider `CC=C1CC2C=CC1C2` (centres undefined), for which the call was inactive.

Take `O=S1(=O)OC(c2ccc(O)cc2)(c2ccc(O)cc2)c2ccccc21`: the result was inactive.

Consider `CC(=O)OC(C)C`, for which the call was inactive.

Turning to `O=C1C(N(CO)C(=O)NCO)N(CO)C(=O)N1CO` (centres undefined), the compound was classed as inactive.

`Cc1ccc(C(C)c2ccc(C)c(C)c2)cc1C`: the outcome was inactive.

For the compound `C=C1C2CCC(C2)C1(C)C` (centres undefined), the call was inactive.

As to `NC(CO)(CO)CO`, the compound was classed as inactive.

Tested on in another assay: not listed separately
The assay can be described thus: CCTE_Deisenroth_AIME_384WELL_CTox_Inactive: Cytotoxicity Assessment (CTOX) in CCTE's 384-well Estrogen Receptor Transactivation Assay without AIME metabolic competence (metabolism negative), Deisenroth Lab (AID 2284039).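 Further: cell viability via live-cell protease substrate cleaved to fluorescent probe; cells exposed 24 h to medium preincubated 2 h with alginate-water beads without S9; loss of fluorescence signal means loss of viability.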 The procedure, abridged:
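Fluorescent protease-substrate viability readout after 24 h exposure of VM7Luc4E2 cells to conditioned medium. Chemicals (0.002–200 uM) first sat 2 h over alginate-water beads, no S9. Data fitted bidirectionally, loss of signal meaning viability loss.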
On to `O=C(C=Cc1ccccc1)OCc1ccccc1`, for which the compound was classed as inactive.

As for `CCN(CCC#N)c1ccc(N=Nc2c(Cl)cc([N+](=O)[O-])cc2Cl)cc1`, the AC50 was 100 µM (active).

As for `CCOC(=O)CC`, the result was inactive.

For the compound `CC1=NN(c2cc(S(=O)(=O)O)ccc2Cl)C(=O)C1N=Nc1ccccc1` (centres undefined), the compound was called inactive.

Regarding `O=c1cc(-c2ccccc2)oc2ccccc12`, the outcome was inactive.

On to `CCCCC/C=C\CCC=O`, for which the compound was classed as inactive.

On to `C=CC(=O)NC(C)(C)CS(=O)(=O)O`, for which the compound was called inactive.

Consider `OC1CCCC1`, for which the call was inactive.

In the case of `CCCCCCCCCCOS(=O)(=O)O`, the AC50 was 19.8 µM (active).

In the case of `CC=C1CC2C=CC1C2` (centres undefined), the outcome was inactive.

As for `O=S1(=O)OC(c2ccc(O)cc2)(c2ccc(O)cc2)c2ccccc21`, the outcome was inactive.

`O=C1C(N(CO)C(=O)NCO)N(CO)C(=O)N1CO` (centres undefined): the compound was classed as inactive.

For the compound `C=C1C2CCC(C2)C1(C)C` (centres undefined), the result was inactive.

For `NC(CO)(CO)CO`, the compound was called inactive.

Another assay has as its system DIO2 (gene 1734). In words: CCTE_GLTED_hDIO2: CCTE's human Deiodinase 2 (DIO2) Inhibition Assay, Great Lakes Toxicology and Ecology Division (GLTED) Lab (AID 2284050). The procedure, abridged: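 Readout: absorbance from Sandell-Kolthoff detection of free iodide released by human DIO2 during a 3 h incubation with chemical. Cell-free format, n=3; activity fitted relative to DMSO negative control.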
`O=C(C=Cc1ccccc1)OCc1ccccc1`: the AC50 was 14.6 µM (active).

As for `CCN(CCC#N)c1ccc(N=Nc2c(Cl)cc([N+](=O)[O-])cc2Cl)cc1`, the compound was called inactive.

Consider `CC=C1CC2C=CC1C2` (centres undefined), for which the AC50 is 100 µM (active).

With `O=S1(=O)OC(c2ccc(O)cc2)(c2ccc(O)cc2)c2ccccc21`, the AC50 is 100 µM (active).

Broadly, the AC50 is the concentration at which the activity in the assay is half-maximal.

The values above are taken from PubChem BioAssay (EPA / NIEHS).
